Experimental data published in paper PMC4336329 (PLoS ONE, 2015).
Screen size: about 310,000 compounds; about 14,000 (4.5%) showed an effect of 50% or more. Effects have a minus sign here. The sample holds strong results, similar compounds and a random draw of the others, so the mix is not that of the screen.

These compounds were tested against human ether-à-go-go-related gene (hERG) potassium channel (human, UniProt Q12809) (assay: primary screen, population patch clamp on CHO cells stably expressing hERG; higher = less effect of the substance).
Chain of human ether-à-go-go-related gene (hERG) potassium channel (Q12809 whole entry, looked up): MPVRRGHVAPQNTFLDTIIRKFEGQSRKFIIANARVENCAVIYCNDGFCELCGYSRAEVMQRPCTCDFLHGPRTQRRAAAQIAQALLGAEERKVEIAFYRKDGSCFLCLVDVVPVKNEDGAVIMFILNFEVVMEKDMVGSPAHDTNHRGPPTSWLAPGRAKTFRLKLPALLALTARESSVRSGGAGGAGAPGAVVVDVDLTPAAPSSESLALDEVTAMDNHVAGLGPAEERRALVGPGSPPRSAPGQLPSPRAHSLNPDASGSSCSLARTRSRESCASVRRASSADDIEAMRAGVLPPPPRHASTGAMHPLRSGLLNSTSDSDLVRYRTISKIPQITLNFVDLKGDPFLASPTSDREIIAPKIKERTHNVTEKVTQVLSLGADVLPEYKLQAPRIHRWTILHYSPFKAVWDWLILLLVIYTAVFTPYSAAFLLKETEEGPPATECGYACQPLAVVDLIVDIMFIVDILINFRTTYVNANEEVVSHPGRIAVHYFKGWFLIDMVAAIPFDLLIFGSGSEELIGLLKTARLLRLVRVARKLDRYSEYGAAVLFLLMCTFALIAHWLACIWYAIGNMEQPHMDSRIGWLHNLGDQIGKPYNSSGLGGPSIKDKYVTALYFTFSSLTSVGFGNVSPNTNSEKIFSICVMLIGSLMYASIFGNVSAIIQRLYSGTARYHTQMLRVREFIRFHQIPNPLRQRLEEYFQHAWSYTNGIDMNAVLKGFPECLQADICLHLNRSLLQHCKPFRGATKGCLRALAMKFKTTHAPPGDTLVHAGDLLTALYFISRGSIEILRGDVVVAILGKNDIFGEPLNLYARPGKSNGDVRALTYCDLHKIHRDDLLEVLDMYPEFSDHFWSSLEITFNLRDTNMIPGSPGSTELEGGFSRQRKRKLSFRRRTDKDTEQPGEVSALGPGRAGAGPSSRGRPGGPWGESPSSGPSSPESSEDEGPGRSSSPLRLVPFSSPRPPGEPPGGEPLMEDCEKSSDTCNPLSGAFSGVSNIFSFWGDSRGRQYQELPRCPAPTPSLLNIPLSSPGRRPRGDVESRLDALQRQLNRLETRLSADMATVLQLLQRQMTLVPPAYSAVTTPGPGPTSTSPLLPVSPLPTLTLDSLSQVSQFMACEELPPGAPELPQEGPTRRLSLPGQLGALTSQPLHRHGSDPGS
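Also: peak tail current of the secondary pulse compared with the same well before compound.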

Row | SMILES | hERG current change (%, negative = inhibition) at 10uM
1 | C=CCn1c(=O)c2ccccc2n2c(SCc3c(C(=O)OCC)oc4ccccc34)nnc12 | -56.1%
2 | CCN(CC)S(=O)(=O)c1cc(NC(=O)COc2ccc(C#N)cc2OC)ccc1C | -38.1%
3 | CCc1cc(C(c2ccccn2)N2CCN(C)CC2)c(NC(=O)c2ccccc2)s1 (stereo not drawn) | -59.1%
4 | CC(NC(=O)Nc1ccccc1)C(c1cccs1)N1CCN(C)CC1 (stereo not drawn) | -17.8%
5 | CCOC(=O)c1c(NC(=O)c2cccs2)sc(C)c1C | 3.46%
6 | O=C(CCc1ccccc1)Nc1ncc([N+](=O)[O-])s1 | 2.96%
7 | COC(=O)CSc1nnc(-c2ccco2)n1-c1ccc(C)cc1 | -24.2%
8 | COc1ccccc1CNC(=O)C(NC(=O)C1CCCCC1)C(C)C (stereo not drawn) | 1.84%
9 | CCN(c1ccccc1)S(=O)(=O)c1ccc(C(=O)N(CCN(C)C)c2nc3c(F)cc(F)cc3s2)cc1.Cl | -54.7%
10 | CN1C(=O)N(C)C(=O)C(CCc2ccncc2)(CCc2ccncc2)C1=O | -51.2%
11 | COc1ccc(NC(=O)C2CCN(C(=O)c3ccco3)CC2)c(OC)c1 | 22.3%
12 | COc1ccc(N2CCN(C(=O)CCS(=O)(=O)c3ccc(OC)cc3)CC2)cc1 | -19.3%
13 | CCCn1c(N)c(C(=O)CSc2nnc(Cc3ccccc3)o2)c(=O)n(C)c1=O | -0.939%
14 | COc1cccc(N2CCN(c3ccc4nnc(CCC(=O)N5CCC(C)CC5)n4n3)CC2)c1 | -66.4%
15 | O=C(CSc1ncccn1)NCc1ccccc1Cl | -2.63%
16 | CCCN1C(=O)c2ccccc2NC1c1ccc(Cl)c(Cl)c1 (stereo not drawn) | 6.85%
17 | COc1ccccc1OCC(=O)N1CCCC(N2CCN(c3ccc(F)cc3)CC2)C1 (stereo not drawn) | -52.9%
18 | CC(C)n1c2ccccc2c2cc([N+](=O)[O-])ccc21 | 16.1%
19 | O=C1C(=O)N(CCc2c[nH]c3ccccc23)C(c2cccnc2)/C1=C(/O)c1ccccc1 (stereo not drawn) | 2.24%

Row | SMILES | hERG current change (%, negative = inhibition) at 10uM
20 | O=C(COc1ccc(Cl)cc1Cl)NCc1ccco1 | 0.837%
21 | CCOc1ccc(N2CC(NC(=O)c3cccc4ccccc34)CC2=O)cc1 (stereo not drawn) | 3.75%
22 | COC(=O)C1=C(c2ccc(F)cc2F)C[C@@H]2CC[C@H]1N2C(=O)NCc1ccc(F)cc1 | -46.4%
23 | CC(C)(C)OC(=O)N1CCC(NC(=O)c2nc[nH]c2C(=O)NC2CCN(C(=O)OC(C)(C)C)CC2)CC1 | -31.5%
24 | CN(C)CCO[C@@H](c1ccc(Cl)cc1)c1ccccn1.O=C(O)/C=C\C(=O)O | -29.5%
25 | Cc1ccc(S(=O)(=O)N2CCOC2CNC(=O)C(=O)NCCc2ccccc2)cc1 (stereo not drawn) | -25.6%
26 | CCOC(=O)c1sc(NC(=O)c2ccco2)nc1C | 13.3%
27 | CC(C)OC(=O)CCc1nc2ccccc2[nH]c1=O | 10.1%
28 | CC[C@]12CCCN3CCc4c(n(c5ccccc45)[C@](O)(C(=O)OC)C1)[C@@H]32 | -72.4%
29 | COc1ccccc1CN1CCN(Cc2nc(Cc3ccccc3)no2)CC1 | -36%
30 | CNc1oc(-c2cccs2)nc1S(=O)(=O)c1ccccc1 | -18.7%
31 | O=C(CSc1nnc(-c2ccccc2)c2ccccc12)NCCN1C(=O)CSC1=O | -27.6%
32 | Fc1ccccc1-c1nc(NCc2ccco2)c2ccccc2n1 | -2.1%
33 | O=C(Nc1ccc(OC(F)F)cc1)c1cc(S(=O)(=O)N2CCCCC2)ccc1N1CCOCC1 | -65.8%
34 | CN(C)C(=O)N1CCCC(C(=O)NCc2cccs2)C1 (stereo not drawn) | 1.62%
35 | Cc1ccc(NC(=O)C2CSC3(C)CCC(=O)N23)cc1S(=O)(=O)N1CCOCC1 (stereo not drawn) | 2.81%
36 | O=C(c1ccncc1)N1c2ccccc2Sc2ccccc21 | 18.2%
37 | CC(C)N(CCc1ccncc1)C(=S)Nc1ccc(F)c(Cl)c1 | -71.7%
38 | COc1ccc(CN(Cc2cc3cc(OC)c(OC)cc3[nH]c2=O)C(=O)NC2CCCCC2)cc1 | 7.13%

Row | SMILES | hERG current change (%, negative = inhibition) at 10uM
39 | CSc1ccc(CNC(=O)C(C)n2nc(C)c3c(C)n(-c4ccccc4)nc3c2=O)cc1 (stereo not drawn) | -38.2%
40 | COCCNC(=O)c1c(N)n(/N=C/c2ccc(F)cc2)c2nc3ccccc3nc12 | -0.595%
41 | CC(NC(=O)COC(=O)c1cccs1)c1ccccc1 (stereo not drawn) | 23%
42 | NC(=O)NC(=O)CSc1nc2cc([N+](=O)[O-])ccc2n1-c1cccc(C(F)(F)F)c1 | -57.7%
43 | Cc1[nH][nH]c(=O)c1C(c1ccc(O)c(Br)c1)c1c(C)[nH][nH]c1=O | 4.34%
44 | CCOc1ccc(NC(=S)NCc2nc3ccccc3[nH]2)cc1 | -74%
45 | Cc1ccc(OCC(=O)NNC(=O)C2CCN(c3ncnc4sc(C)c(C)c34)CC2)cc1 | -50.7%
46 | Cc1cc(S(=O)(=O)Nc2ccc(C(=O)NCC(c3ccco3)N3CCCC3)cc2)ccc1F (stereo not drawn) | -50.6%
47 | Cc1cccc(NC(=O)CN2CCN(C(=O)c3ccc(OCc4cn5ccccc5n4)cc3)CC2)c1C | -46.5%
48 | O=C(Nc1ccncc1)C1CCN(S(=O)(=O)c2ccc(Cl)c(C(F)(F)F)c2)CC1 | -69.9%
49 | CCOC(=O)C1=C(C)NC(=O)NC1c1cc2c(cc1Br)OCO2 (stereo not drawn) | 6.32%
50 | O=C1Nc2ncccc2OC1CCCl (stereo not drawn) | 6.83%
51 | Nc1ccc(NC(=O)c2ccco2)c(Cl)c1 | 12.9%
52 | O=C(Nc1cc(Sc2ccccn2)cc([N+](=O)[O-])c1)c1ccc(Cl)cc1 | 11.6%
53 | CCOc1ccc(OCc2cccc(C(=O)Nc3ccc(CN4CCCCC4)cc3)c2)cc1 | -63.2%
54 | CCN(CC)c1ccc(N=Cc2ccc(N(CC)CC)cc2O)cc1 | 0.156%
55 | COc1ccc(OC)c2sc(N3CCN(C(=O)c4ccc([N+](=O)[O-])s4)CC3)nc12 | -41.9%
56 | Cc1cn2nc(N)c3ccccc3c2n1 | -9.19%
57 | Cc1ccc(C#N)c(SCc2ccccc2[N+](=O)[O-])n1 | 2.72%
